Screens (PubChem)
GLS inhibitor: blocks human kidney-isoform glutaminase activity. O94925. GLS enzymatic activity, qHTS titration. Potency, µM (titrated, usually from 45.5 µM), inactives show at the highest dose activity change, negative = inhibition, most hits filed as inhibitors. 410,000 compounds, 0.21% hits. AID 624170; also: potency is read from the fitted curve at half-maximal effect; % is scaled to controls: 0 for no effect and ±100 for the full control effect
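hKGA; 45 mM KH2PO4 pH 8.2 + 0.02% Tween-20; cpd via pin tool; 1 mM Gln soln; GluOx/HRP/Amplex Red; RT 30 min; fluor. t0 & final.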
GLP-1R inv ag: GLP-1 receptor (human) inverse agonism. P43220. HEK293 GLP-1R CRE-luciferase, luminescence, 24 h; GLP-1R form is constitutively active. Potency, µM (highest dose often 38.3 µM), for the others: at the highest dose activity change, negative = inhibition, hits mostly inhibitors. 410,000 compounds, 1.6% hits; also: potency is read from the fitted curve at half-maximal effect; % is scaled to controls: 0 for no effect and ±100 for the full control effect; nearly all actives have a fitted effect of over 55% in size
Target sequence (P43220 whole entry, looked up): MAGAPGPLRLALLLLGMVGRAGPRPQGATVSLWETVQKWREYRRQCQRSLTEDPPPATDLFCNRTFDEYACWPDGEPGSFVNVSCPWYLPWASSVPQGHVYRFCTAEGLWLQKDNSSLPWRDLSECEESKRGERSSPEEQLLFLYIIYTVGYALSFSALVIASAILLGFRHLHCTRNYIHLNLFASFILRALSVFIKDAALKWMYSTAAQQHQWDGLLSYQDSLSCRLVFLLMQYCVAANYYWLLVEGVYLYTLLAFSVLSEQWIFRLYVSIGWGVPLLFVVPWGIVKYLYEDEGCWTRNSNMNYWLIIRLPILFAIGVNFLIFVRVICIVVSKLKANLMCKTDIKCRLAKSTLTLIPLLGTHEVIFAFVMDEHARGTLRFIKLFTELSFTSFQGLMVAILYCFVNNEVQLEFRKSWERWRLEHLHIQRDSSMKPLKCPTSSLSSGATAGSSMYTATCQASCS
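Luminescence readout: a drop in cAMP-driven luciferase signal flags inverse agonism at a constitutively active GLP-1R stably expressed in HEK293. Compound exposure lasted 24 hr at 37 deg C, 5% CO2.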
KCNH2 WT inh: KCNH2 (human, wildtype) channel inhibition; activity change, % at 1.84 µM; Q12809; U2OS, BacMam KCNH2, thallium flux FluxOr; stronger effect = lower value; 340,000 compounds, 0.37% hits;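 active = maximum activity change below -70%; inconclusive = maximum activity change between -70% and -50%; inactive = maximum activity change above -50%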; also: % is scaled to controls: 0 for no effect and ±100 for the full control effect
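U2OS cells were transduced with wild-type KCNH2 virus (2.03 x 10^8 / mL) for 4 h at room temperature, then cultured overnight at 37 C. Thallium flux was read with FluxOr dye. Rate constants were normalized to DMSO controls.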
GLP1R ag: GLP-1 receptor (human) agonism; Potency, µM (titrated, usually from 45.6 µM), without a hit: at the highest dose activation, actives largely listed as activators; HEK293 GLP-1R CRE-luciferase, luminescence, 4-6 h; cells express a hypersensitive GLP-1R form; 380,000 compounds, 0.007% hits; P43220; AID 624172; also: potency is read from the fitted curve at half-maximal effect; % of control where 0% means no effect
HEK293 tox: cytotoxic in the GLP-1 receptor inverse agonist counter-screen. HEK293 cAMP-luciferase reporter cells, luminescence, 24 h. Potency, µM (series often up to 38.3 µM), without a hit: top-dose activity change, negative = inhibition, actives largely listed as inhibitors. 410,000 compounds, 0.13% hits;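 also: loss of luciferase light is scored as toxicity; potency is read from the fitted curve at half-maximal effect; % is scaled to controls: 0 for no effect and ±100 for the full control effect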
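Quantitative HTS format, 1536 wells, 200 cells/uL seeded. Compounds: 23 nL, 24 h, 37 °C. Detection: luciferase reagent, luminescence at 12 min RT; decreased signal taken as cytotoxic.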
KCNH2 3.1 inh: inhibitors of human KCNH2 3.1 potassium channel isoform | U2OS KCNH2 3.1, thallium flux FluxOr; stronger effect = lower value | activity change, % (tested at about 1.8 µM) | 340,000 compounds, 0.95% hits;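 active = maximum activity change below -70%; inconclusive = maximum activity change from -70% to -50%; inactive = maximum activity change above -50%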;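 also: thallium influx rate constant from kinetic fluorescence after stimulation buffer; % is scaled to controls: 0 for no effect and ±100 for the full control effect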
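Virally transduced U2OS (3.1 isoform, 4 h infection in dark at RT) → overnight 37 C → FluxOr + Red40 in HBSS/HEPES, 45 min → stimulation buffer, 2 min kinetic read → rate constant vs DMSO controls.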
Starred values were filed as active, the others as inactive; u = inconclusive; x = not tested or not shown. Most compounds without a hit are left out; they make up all but 2.8% or so of the library. Unless noted, calls follow the shape of the dose curve; as a rule, active = well fitted curve in the direction sought with a large enough effect; inconclusive = small, poorly fitted or top-dose-only effect, or another doubt; inactive = no such curve, though single readings can be large; an effect the other way counts as inactive or inconclusive.

SMILES | GLS inhibitor | GLP-1R inv ag | KCNH2 WT inh | GLP1R ag | HEK293 tox | KCNH2 3.1 inh
Cc1ccc(C)c(C(=O)CCC(=O)NCc2ccc(Cl)cc2)c1 | 2% | 10µM* | -1 | 3% | -8% | -11
CCOC(=O)c1c(-c2ccccc2)oc2ccc(O)c(CN3CCN(C)CC3)c12 | -9% | 3.2µM* | 2 | 15% | u | 0
CCCN1CCN(CCNC(=O)Nc2ccc(OC)c(OC)c2)CC1 | 9% | 16% | x | x | -5% | x
CCCCn1c(NC(=O)c2ccccc2Cl)c(C#N)c2nc3ccccc3nc21 | 15% | 5.6µM* | 7 | -4% | 465% | -3
Cc1ncc(C[n+]2csc(CCOC(=O)CC34CC5CC(CC(C5)C3)C4)c2C)c(N)n1 | 7% | -7% | 5 | 13% | 20% | -127*
C/C=C/c1ccc(OCCCCN2CC(C)CC(C)C2)c(OC)c1 (centres undefined) | -3% | 11µM* | 28 | -1% | u | 2
CCCCNC(=O)C1CCN(Cc2ccc(OCc3ccccc3)cc2)CC1 | 21% | 7.1µM* | 17 | 15% | u | -46
Cc1cc([N+](=O)[O-])ccc1NC(=S)NC(=O)Cc1ccccc1 | 1% | u | -1 | 15% | -14% | -5
CN(C)c1ccc(N=Nc2nc3ccccc3n2C)cc1 | 10% | u | -2 | -9% | 5µM* | -22
O=C(N/N=C/c1cc(Cl)cc([N+](=O)[O-])c1O)NC12CC3CC(CC(C3)C1)C2 | 8.9µM* | u | -6 | -6% | -22% | 1
O=C(NC1CCCC1)C(c1ccccc1F)N(C(=O)Cc1cccs1)c1ccc2c(c1)OCCO2 (centres undefined) | -6% | 10µM* | 0 | 4% | 5% | -20
CCCCCCCCN1C(=O)[C@H](CC(=O)NCc2cccs2)C[C@@]2(C(=O)OCC)CCCC=C12 | 4% | 10µM* | x | -2% | -18% | x
Cc1ccccc1NC(=O)C(Cc1ccccc1)N1Cc2ccccc2C1=O (centres undefined) | 1% | -27% | x | x | -3% | x
Cc1ccc(NC(=O)NCc2cccn2C)cc1C | 7.1µM* | -14% | -9 | 21% | 4% | 11
C#CCN(C[C@@H]1[C@@H](OC(=O)NCc2ccco2)[C@@H](OC(=O)NCc2ccco2)Cn2c(=O)ccc(=O)n21)S(=O)(=O)c1ccc(C)cc1 | 11% | 10µM* | 1 | -4% | u | -4
COc1ccc(C(=O)C2CCN(C(=O)c3ccc(OC)cc3)CC2)cc1 | -1% | -12% | -4 | 0% | 12% | -84*
CCOc1ccc(NCc2cccn2-c2nnc(N3CCC(C(=O)NCCCN4CCCCC4C)CC3)s2)cc1 (centres undefined) | 23% | u | 16 | 5% | u | -21
Cc1oc(-c2ccccc2Cl)nc1CS(=O)(=O)CC(=O)N1CCOCC1 | -2% | 12% | 4 | 11% | 4% | -44
CCOC(=O)c1ccc(N2CCN(c3ccc(F)cc3)CC2)c(NC(=O)Nc2ccc(CC)cc2)c1 | -10% | 7% | x | x | 2% | x
Cc1ccc(-n2nc(C(=O)N3CCN(c4cccc(C(F)(F)F)c4)CC3)c3c4ccccc4n(C)c3c2=O)cc1 | -2% | -5% | x | x | 17% | x
O=C1S/C(=C\c2ccc(Cl)cc2)C(=O)N1CCn1cnnn1 | -6% | u | -3 | 4% | u | 3
CCN(CC)S(=O)(=O)c1ccc2oc(C(=O)NC3CCCc4ccccc43)c(C)c2c1 (centres undefined) | 0% | 8.9µM* | -7 | 1% | 66% | -19
COc1ccc(C2N=C(N)Nc3nc4ccccc4n32)cc1 (centres undefined) | -9% | 4% | x | x | 10% | x
CCn1cc(S(=O)(=O)c2ccccc2)c(=O)c2cc(F)c(N3CCN(c4ccccc4)CC3)cc21 | 14% | 10% | x | x | 16% | x
O=C(NC1CCCCCCC1)c1cc(F)c(F)cc1Cl | 13% | u | 8 | 8% | 2% | -29
SMILES | GLS inhibitor | GLP-1R inv ag | KCNH2 WT inh | GLP1R ag | HEK293 tox | KCNH2 3.1 inh
Nc1nc2c(ncn2[C@H]2C[C@H](O)[C@@H](CO)O2)c(=O)[nH]1 | -3% | 3% | -13 | 6% | 2% | 10
CSCCC1NC(=O)N(CC(=O)Nc2c(Cl)cc(Cl)cc2Cl)C1=O (centres undefined) | u | -28% | 9 | 4% | 8% | -16
COc1ccc(C(=O)N2c3ccc(C)cc3C(C)(c3ccccc3)CC2(C)C)cc1 (centres undefined) | -6% | 10µM* | x | x | 6% | x
CCC(=O)c1ccc(OCC(O)CN(CCc2ccccc2)Cc2ccccc2)cc1 (centres undefined) | 0% | 8.9µM* | -6 | 5% | -21% | -70*
CN(c1nc2ccccc2nc1Cl)S(=O)(=O)c1ccccc1 | -5% | 10µM* | -3 | 13% | -7% | 24
CCCN(CCC)C(=O)c1oc2ccccc2c1NC(=O)Cc1cccc(OC)c1 | 5% | 7.9µM* | 4 | 11% | -6% | -16
COc1ccc2nc(SCC(=O)NC3CCCc4ccccc43)[nH]c2c1 (centres undefined) | 8% | u | 0 | -1% | -14% | 0
Cc1ccccc1C(=O)NC1CCN(CC(=O)N2CCCCC2C)CC1 (centres undefined) | 7% | -10% | -81* | 5% | 0% | -6
Cc1cccc(-n2ncc3c(N4CCCCCC4)ncnc32)c1 | -13% | -14% | x | x | 1% | x
CCc1ccc(NC(=O)c2sc(-n3nc(C)c(CCC(C)C)c3C)nc2C)cc1 | -6% | 17% | x | x | 1% | x
CC(C)N1CCC2(CC1)N=C(c1ccc3c(c1)OCO3)CC(c1cc(Cl)ccc1O)N2 (centres undefined) | 23% | 11µM* | 10 | -40% | u | 0
CC1CCCN(c2ncnc3c2cnn3-c2ccc(F)cc2)C1 (centres undefined) | 0% | 8.9µM* | x | x | -4% | x
CCN(CCCNC(=O)Cn1ncc2c(=O)oc3ccccc3c21)c1cccc(C)c1 | 3% | u | -165* | -3% | -16% | -180*
N#CC1=C(N)OC2=C(CCc3ccccc32)C1c1ccccc1 (centres undefined) | 53% | 1.3µM* | -8 | 14% | -27% | 7
CC(C)n1cc(/C=C2\NC(=O)N(c3cccc(Cl)c3)C2=O)c2ccccc21 | -6% | 4µM* | 0 | -15% | -15% | -10
Fc1cccc(Cl)c1CNc1ccc(N2CCCC2)cc1 | 7.9µM* | 3% | 5 | 9% | u | -18
